Screening data: PubChem BioAssay, several laboratories
RAM network inh: inhibitors of the yeast RAM network; AID 868; S. cerevisiae dse1pr::URA3 reporter, 5-FOA growth OD615, 2 d; analog-sensitive cbk1-as2 kinase mutant strain; inhibition, % at 50 µM; 1.8% of 190,000 active;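 active = inhibition above a set limit, 3 SD over mean compound inhibition, cut at about 8.4% in these data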;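 note: inhibition rescues growth on 5-FOA so higher OD means more RAM inhibition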
CHOP inh: inhibitors of CHOP induction in ER stress response | inhibition, % at 10 µM | CHO-K1 CHOP-promoter luciferase, tunicamycin-induced, 15-18 h | 3.8% of 220,000 active | AID 2732;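 active = compounds that reduced the stress-induced luciferase reporter signal by more than about 70% of percent inhibition, limit read from the data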
WT yeast gro inh: growth inhibition of WT yeast, mitochondrial fusion screen; 2.1% of 190,000 active; mitochondrial fusion phenotypic screen, WT strain; inhibition, % at 10 µM; in the data active = inhibition above about 58%; tested in S. cerevisiae
Lmaj promast: Leishmania major promastigote growth inhibition. inhibition, % at 10 µM. 9% of 200,000 active. Leishmania major promastigotes, resazurin fluorescence viability. AID 1063; in the data active = inhibition above about 50%;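 note: promastigotes grown with compound for 44 hours at 28 °C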
Each line names hits and unclear results; the compound was inactive in the other large screens; ! = not confirmed by another sample. Sampled rows, rich in hits. Any-hit rate of the full collection: about 13%.

COc1ccc(C(Nc2cc(C)ccn2)c2ccc3ccc(C)nc3c2O)cc1 (configuration not stated)	none (no result: RAM network inh, WT yeast gro inh, Lmaj promast)
CC(=O)c1c(C)n(-c2ccccc2)c2ccc(OCC(N)=O)cc12	none
O=C(CSC(=S)N1CCCC1)c1cc(Br)cc(Br)c1O	Lmaj promast 95.2
Cc1ccc(CCNC(=O)c2ccc(CS(=O)(=O)Cc3ccccc3F)o2)cc1	Lmaj promast 75
COCCNC(=O)C(c1ccc(F)cc1)N(C(=O)CCC(=O)Nc1nccs1)c1cccc(C)c1 (configuration not stated)	RAM network inh 9.6
Cc1ccc(NC(=O)COC(=O)Cc2ccsc2)cc1S(=O)(=O)N1CCOCC1	none
OCC1(CCOc2ccccc2)CCN(Cc2ccc3c(c2)OCCO3)CC1	Lmaj promast 91.8
CCN(CC)S(=O)(=O)c1ccc(/C=C/C(=O)Nc2ccc(N3CCOCC3)cc2)cc1	none (no result: RAM network inh, WT yeast gro inh, Lmaj promast)
CCOC(=O)c1c2ccc(OCC(=O)NN)cc2n2ccccc12	none
CC1CCCC(N2CCN(C(=O)c3cccc(F)c3)CC2)C1 (configuration not stated)	Lmaj promast 81
COc1ccc(OC)c(S(=O)(=O)Nc2cccc(F)c2)c1	Lmaj promast 96.8
CN(C)c1nc(-c2ccccc2)ncc1S(=O)(=O)c1ccccc1	none
NC(=O)CC(NC(=O)Cc1cccc2ccccc12)c1ccc(NC2CCCCCCC2)c([N+](=O)[O-])c1 (configuration not stated)	CHOP inh 74.8 (no result: RAM network inh, WT yeast gro inh, Lmaj promast)
O=C(NN1C(=O)C2C3CCC(O3)C2C1=O)c1ccco1 (configuration not stated)	none
CCCCN(C)C(=S)Nc1ccc(Oc2ccccc2)cc1	WT yeast gro inh 59
CCOC(=O)c1ccccc1NC(=O)c1cn(-c2ccc(OC)cc2)c(=O)c2ccccc12	Lmaj promast 92
OCCNCCSc1ccc(Cl)cc1	none
O=S(=O)(c1ccccc1)N1CCN=C1SCc1ccc(Cl)cc1	Lmaj promast 100
Cn1cccc1CNCc1ccc(F)cc1	none
Cc1noc(C)c1C(c1ccccc1)c1ccccc1	none
OCC1(Cc2ccccc2)CCCN(Cc2ccc(-c3ccco3)cc2)C1 (configuration not stated)	Lmaj promast 80
COC(=O)C(NNc1ccccc1)(NC(=O)c1cccc(F)c1)C(F)(F)F (configuration not stated)	none
Cc1nc(NC(=O)COC(=O)c2ccc(S(=O)(=O)N3CCc4ccccc4C3)cc2)c(Cl)cc1Cl	none
CCc1cc2c(C)ccc(C)c2nc1SCC(=O)Nc1c(C)[nH]c(=O)[nH]c1=O	none
COc1ccc(S(=O)(=O)Nc2ccc(S(=O)(=O)Nc3ccc(F)cc3)cc2)cc1C	RAM network inh 9.6
CCCCCn1c(=O)c2ccccc2n2c(CCl)nnc12	Lmaj promast 87.2
O=S(=O)(Nc1nc2ccccc2nc1Cl)c1ccc(Cl)cc1	none
CCCCNC(=O)COc1ccccc1C(=O)c1cc(C#N)c(=O)n(CCOC)c1	none
O=[N+]([O-])c1cccc(-n2cccc2/C=N/Nc2nc(N3CCCCC3)nc(N3CCCCC3)n2)c1	none
O=C(c1ccc([N+](=O)[O-])o1)N1CCOCC1	none
CC(Sc1nc(-c2ccccc2)cc(C(F)(F)F)n1)C(=O)N1CCC(C(N)=O)CC1 (configuration not stated)	none
CC1(C)CC(n2c(NCCO)nc3c(c2=O)C2(CCCC2)Cc2ccccc2-3)CCO1 (configuration not stated)	Lmaj promast 100 (no result: CHOP inh)
CC12CNCC(C)(CN(C(c3ccccc3)c3ccccc3)C1)C2	Lmaj promast 100
CC1(C)Cc2c(cnn2-c2ccccc2)C(=O)/C1=N\NC(=O)c1ccccc1O	none
COCCNc1nnnc2c1sc1nc(N3CCOCC3)c3c(c12)CCCC3	Lmaj promast 61.6
O=[N+]([O-])c1ccc(O)c2cccnc12	none
CCOC(=O)c1c(C)n(-c2ccc(C)cc2)c2ccc(O)c(CN(C)C)c12	Lmaj promast 99
O=C(CSc1ncn[nH]1)CSc1ncn[nH]1	none
N#Cc1c(NC(=O)CSc2nnnn2C2CCCC2)sc2c1CCCC2	CHOP inh 82
CCC(C)Sc1nc2c(c(=O)n1C)SC(C)C2 (configuration not stated)	WT yeast gro inh 61
COc1ccccc1CNC(=O)c1ccc(-c2ccccc2Cl)o1	RAM network inh 10.0
Cc1ccc([N+](=O)[O-])cc1S(=O)(=O)NCCc1cn2ccccc2n1	none (no result: RAM network inh, WT yeast gro inh, Lmaj promast)
COc1ccc(NS(=O)(=O)c2ccc(N3CCOCC3)c(NC(=O)c3ccc(F)cc3)c2)cc1	Lmaj promast 71.9
CCc1ccc(NC(=O)C(NS(=O)(=O)c2cccc3nsnc23)c2ccccc2)cc1 (configuration not stated)	RAM network inh 9.1
c1ccc2[nH]c3cc4ncnc4cc3nc2c1	Lmaj promast 99
CC(C)N(C(=S)Nc1cccc(C(F)(F)F)c1)C(C)c1ccccn1 (configuration not stated)	WT yeast gro inh 74.0
CCOC(=O)c1c(CNCCN(CC)CC)n(C)c2cc(Br)c(OC)cc12	Lmaj promast 100.3
CC1Cc2cc(/C=C3/SC(=S)NC3=O)ccc2O1 (configuration not stated)	none (no result: RAM network inh, WT yeast gro inh, Lmaj promast)
CC(=O)C1=NN(c2ccccc2)C(c2ccc3c(c2)OCO3)N1c1ccccc1 (configuration not stated)	none
Cc1cc(NC(=O)C2CCCCC2)ccc1NC(=O)c1ccccc1Cl	none
CCOc1ccc(C(=O)NC(=S)Nc2cccc(NC(=O)c3ccco3)c2)cc1[N+](=O)[O-]	RAM network inh 8.8
COc1ccc([N+](=O)[O-])cc1NC(=O)CSCc1ccccc1C	RAM network inh 8.6
O=C(c1cccc(Cl)c1)N1CCN(c2ccccn2)CC1	none
CCOP(=O)(OCC)c1nc(-c2ccc(Cl)cc2)oc1NCc1ccccc1	CHOP inh 91.7
Cc1cc2cc(CN(CC3CCCO3)C(=S)Nc3ccccc3)c(=O)[nH]c2cc1C (configuration not stated)	Lmaj promast 68
COc1cc(S(=O)(=O)N2CCN(C(=O)c3ccccc3)CC2)c(OC)cc1Br	none
O=C(CCN1CCOCC1)NNC(=S)NC(=O)c1ccccc1	none
CN1CCN(CCC(=O)N/N=C/c2cc([N+](=O)[O-])ccc2O)CC1	Lmaj promast 100
CSc1ccccc1C(=O)N1CCN(c2cccc(Cl)c2)CC1	none
CNC(=S)N1CCN(C(=O)C2CCCO2)CC1 (configuration not stated)	none
CC(=O)N1CCc2ccc(NC(=O)c3c(-c4c(Cl)cccc4Cl)noc3C)cc21	none (no result: RAM network inh, WT yeast gro inh, Lmaj promast)
O=S(=O)(NC1c2cccc3cccc(c23)C1Sc1ncccn1)c1ccc(Cl)cc1 (configuration not stated)	Lmaj promast 83
O=C(CSc1ncnc2c1cnn2CCO)Nc1cccc(C(F)(F)F)c1	none
CC(C)(C)N1CC(OC(N)=O)C1	none (no result: RAM network inh, WT yeast gro inh, Lmaj promast)
O=C(COc1ccc(Br)cc1Cl)NC(=O)NCc1ccccc1	RAM network inh 8.8, CHOP inh 80.0, Lmaj promast 54.5
O=C1c2ccccc2NC(c2ccc(Cl)cc2Cl)N1Cc1ccccc1 (configuration not stated)	CHOP inh 87, WT yeast gro inh 81, Lmaj promast 82
C=CCc1ccc(OCCCCN2CCC(C)CC2)c(OC)c1	Lmaj promast 89.4
O=C(CNC(=O)c1ccc(S(=O)(=O)N2CCCC2)cc1)N/N=C/c1ccccc1	Lmaj promast 87.0
CCOC(=O)C1CCCN(Cc2ccc(O)c(OC)c2)C1 (configuration not stated)	none
CCS(=O)(=O)c1ccc(O)c(NC(=O)Nc2ccccc2OC)c1	none (no result: RAM network inh, WT yeast gro inh, Lmaj promast)
CN(Cc1nccn1C)C(=O)CC1C(=O)NCCN1CC(c1ccccc1)c1ccccc1 (configuration not stated)	none
Cc1ccc(N(CC(=O)NC(C)(C)C)C(=O)CS(=O)CC(=O)Nc2ccc3c(c2)OCO3)cc1 (configuration not stated)	none
